Structures are written as SMILES. Results filed as inconclusive are left out. The source made the active and inactive calls. Calls follow the shape of the dose curve; as a rule, active = well fitted cell-killing curve with a large enough effect; inconclusive = small, poorly fitted or top-dose-only effect; inactive = flat fitted curve, though single readings scatter.
% is scaled to controls: 0 for no effect and ±100 for the full control effect; potency is read from the fitted curve at half-maximal effect.

The nature of this assay: NCATS anti-infectives library activity on HEK293 viability as a counter-qHTS vs the C. elegans viability qHTS (AID 1745854). Conditions: HEK293 viability counter-screen; series mostly up to 41.8 µM; activity change, negative = cytotoxicity: at the top concentration. The text has this: Assay Development and Screening Technology Laboratory (ADST)
National Center for Advancing Translational Sciences (NCATS), Rockville, MD
National Institute of Health (NIH), Bethesda, Maryland
Caenorhabditis elegans has helped elucidate the evolutionarily conserved genetics underlying pathways and cellular processes implicated in human disease and may be ideally positioned to reveal novel pharmacological properties of exiting drugs. The organism's short life cycle and microscopic size is applicable to the technical requirements of high-throughput screening. Here a quantitative high-throughput screening (qHTS)-based forward chemical biology platform has been developed using C. elegans. 384-well microtiter plate laser scanning cytometry was used in the rapid detection and quantification of the fluorescent protein-encoded phenotype to score worm viability. In a proof-of-concept study, the pharmacological qHTS profile obtained from a library of 643 anti-infective compounds.
1. Inglese, J., Auld, D. S., Jadhav, A., Johnson, R. L., Simeonov, A., Yasgar, A., Zheng, W., and Austin, C. P. (2006) Quantitative high-throughput screening: A titration-based approach that efficiently identifies biological activities in large chemical libraries, P Natl Acad Sci USA 103, 11473-11478.
2. Auld, D. S., Johnson, R. L., Zhang, Y. Q., Veith, H., Jadhav, A., Yasgar, A., Simeonov, A., Zheng, W., Martinez, E. D., Westwick, J. K., Austin, C. P., and Inglese, J. (2006) Fluorescent protein-based cellular assays analyzed by laser-scanning microplate cytometry in 1536-well plate format, Method Enzymol 414, 566-589.
3. Zuck, P., Lao, Z., Skwish, S., Glickman, J. F., Yang, K., Burbaum, J., and Inglese, J. (1999) Ligand-receptor binding measured by laser-scanning imaging, Proc Natl Acad Sci U S A 96, 11122-11127.
PROTOCOL TABLE (as described by Inglese J, Shamu CE and Guy RK. 2007)
SEQUENCE No. (e.g., 1, 2, 3, etc.); […] (e.g., C. elegans, Compounds, Incubation, Read, etc.); VALUE and DESCRIPTION.
1. Compounds. Library compounds and digitonin control added at 25 nL per well to 7 assay ready 1536-well Greiner white/solid bottom high base, TC plates and two DMSO control plates, transferred by Echo acoustic dispenser.
2. Cells. Seed 1500 HEK293 per well in 6 uL into assay ready Greiner 1536-well plates.
3. Incubation. Incubate plated cells with compounds at 37C in 5% CO2, 95% RH for 24 hr.
4. Reagent. Add 4 uL of CellTiter-Glo reagent from Promega per well of Greiner 1536-well plates with BioRAPTR FRD.
5. Incubation. Incubate treated cells at room temperature for 10 min., protect from light.
6. Detector. CellTiter-Glo luminescence measured using CCD-based camera (Viewlux) with settings as follows: Exposure, 1 sec; Gain, High; Speed, Slow; Binning, 2X.
NOTES (numbers refer to Sequence numbers above; values are from representative experiments)
1. NIH Anti-Infectives library pre-dispensed into 7 assay ready 1536-well Greiner white/solid bottom high base, TC plates with Echo 555 acoustic dispenser. Most compounds dispensed at 10 mM high concentration and plated in 7-pt 1:5 inter-plate titration at 25 nl / well for a final assay concentration range of 41.7 uM - 2.7 nM. Two 1536-well Greiner assay plates of DMSO plated as screening controls to be read at the beginning and the end of the screen. Controls included DMSO vehicle control added at 25 nl/well to each well of column 1 and […] (83.3 uM final assay concentration), and Digitonin titrated 1:2 at 25 nl/ well to column 4 in duplicate for a final assay concentration range of 83.3 uM - 2.5 nM.
2. HEK293 cells grown for 48 hr in one T175 culture flask in DMEM high glucose media supplemented with 10% FBS and 1% Pen/Strep antibiotic. Cells trypsinized and diluted in 10 ml supplemented media, strained through 40 µm cell strainer, and diluted to a total volume of 40 ml with supplemented media. […]
On the technique in general: Quantitative high-throughput screening tests each substance at several concentrations.
In the case of `CC(O)(P(=O)(O)O)P(=O)(O)O`, the activity change, negative = cytotoxicity was 0.883% [at 8.35 µM] (inactive).
Take `CCCCC1=NC2(CCCC2)C(=O)N1Cc1ccc(-c2ccccc2-c2nn[nH]n2)cc1`: the “activity change, negative = cytotoxicity” value was 4.75% (inactive).
On to `COc1cccc2c1C(=O)c1c(O)c3c(c(O)c1C2=O)C[C@@](O)(C(C)=O)C[C@@H]3O[C@H]1C[C@H](N)[C@H](O)[C@H](C)O1`, for which the Potency was 5.62 µM (active).
Take `CCCCCCCCCCCCCCCCOP(=O)([O-])OCC[N+](C)(C)C`: the activity change, negative = cytotoxicity is -18.3% [at 8.35 µM] (inactive).
Same read-out and setting: to `CC[C@@H](CO)NCCN[C@@H](CC)CO` belongs 2.75% (inactive); to `CC(C)(C)NC(=O)[C@@H]1CN(Cc2cccnc2)CCN1C[C@@H](O)C[C@@H](Cc1ccccc1)C(=O)N[C@H]1c2ccccc2C[C@H]1O`, -7.11% (inactive); to `CCN(CC)C(=O)/C(C#N)=C/c1cc(O)c(O)c([N+](=O)[O-])c1`, 8.55% (inactive).
For `NCCC(O)(P(=O)(O)O)P(=O)(O)O`, the “activity change, negative = cytotoxicity” value was 1.44% (inactive).
`NCCCC[C@H](N[C@@H](CCc1ccccc1)C(=O)O)C(=O)N1CCC[C@H]1C(=O)O`: the activity change, negative = cytotoxicity was -8.63% [at 8.35 µM] (inactive).
With `C=C1C(=C/C=C2\CCC[C@]3(C)[C@@H]([C@H](C)/C=C/[C@@H](O)C4CC4)CC[C@@H]23)C[C@@H](O)C[C@@H]1O`, the “activity change, negative = cytotoxicity” value is -10.4% (inactive).
Regarding `O=c1ccc2ccccc2o1`, the “activity change, negative = cytotoxicity” value was 0.163% [at 83.3 µM] (inactive).
As to `CC1(C)O[C@@H]2[C@@H](CO[C@@]3(COS(N)(=O)=O)OC(C)(C)O[C@@H]23)O1`, the “activity change, negative = cytotoxicity” value was -0.213% (inactive).
Same read-out and setting: to `CCCCc1nc(Cl)c(CO)n1Cc1ccc(-c2ccccc2-c2nn[nH]n2)cc1` belongs -17% (inactive).

For the origin of these results see PubChem BioAssay (NCATS).
